Peg3 promoter: inhibitors of Peg3 promoter. hit rate 1.7% among 360,000. AID 588405. HeLa PEG-Prom luciferase reporter, luminescence, overnight. inhibition, % at 20 µM;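 active = inhibition of at least 50% at 20 µM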
PAX8 inh HTS: inhibitors of PAX8 transcriptional activity in RMG-I cells | RMG-I TPO-luciferase reporter, SteadyGlo, 24 h | AID 652154 | hit rate 1.2% among 360,000 | inhibition, % at 12.6 µM;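 active = mean replicate inhibition at least 60% with every replicate also reaching 60%; inconclusive = only one of the two criteria is met; inactive = mean below 60% and not all replicates reaching 60%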;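 note: luciferase light reporting Pax8 driven TPO promoter activity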
Shn3 3UTR inh: Schnurri-3 reporter inhibition in Clone20 osteoblasts; Clone20 osteoblast Shn3 3'UTR firefly luciferase, 24 h; inhibition, % at 12.5 µM; hit rate 0.52% among 360,000;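 active = mean inhibition of at least 75% with every replicate also reaching 75%; inconclusive = mean inhibition at least 75% but some replicate below; inactive = mean inhibition below 75%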
EWS-Fli block: EWS/Fli transcriptional activity inhibition | A673 NR0B1-luciferase reporter, viability-normalised | AID 651661 | hit rate 0.67% among 350,000 | inhibition, % at 12.6 µM;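 active = mean inhibition of at least 50% after viability correction, with every replicate also passing that limit; inconclusive = mean reaches 50% but only one of two replicates passes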;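 note: firefly luciferase signal divided by Alamar Blue viability fluorescence both relative to DMSO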
ABHD5-PLIN5 inh: ABHD5-PLIN5 protein interaction inhibition. inhibition, % at 4 µM. Split G. princeps luciferase complementation, luminescence, 4 h. Q00G26+Q8WTS1. AID 602281. hit rate 0.78% among 360,000;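 active = inhibition above the mean inhibition across every tested compound plus 3 SD, cut at about 22% in these data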
Target sequence (Q00G26 whole entry, looked up): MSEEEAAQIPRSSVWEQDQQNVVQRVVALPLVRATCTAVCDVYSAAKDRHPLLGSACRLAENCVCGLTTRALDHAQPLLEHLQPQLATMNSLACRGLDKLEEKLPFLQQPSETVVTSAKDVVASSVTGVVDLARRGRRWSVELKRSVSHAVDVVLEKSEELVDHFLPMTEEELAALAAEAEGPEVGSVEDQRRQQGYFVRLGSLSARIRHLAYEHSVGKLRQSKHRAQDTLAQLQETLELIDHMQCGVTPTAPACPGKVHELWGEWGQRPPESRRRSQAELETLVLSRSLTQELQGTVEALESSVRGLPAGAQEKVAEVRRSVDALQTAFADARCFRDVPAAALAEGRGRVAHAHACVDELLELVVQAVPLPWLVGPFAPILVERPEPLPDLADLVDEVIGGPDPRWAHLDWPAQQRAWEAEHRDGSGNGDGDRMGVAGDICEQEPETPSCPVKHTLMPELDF
Target sequence (Q8WTS1 whole entry, looked up): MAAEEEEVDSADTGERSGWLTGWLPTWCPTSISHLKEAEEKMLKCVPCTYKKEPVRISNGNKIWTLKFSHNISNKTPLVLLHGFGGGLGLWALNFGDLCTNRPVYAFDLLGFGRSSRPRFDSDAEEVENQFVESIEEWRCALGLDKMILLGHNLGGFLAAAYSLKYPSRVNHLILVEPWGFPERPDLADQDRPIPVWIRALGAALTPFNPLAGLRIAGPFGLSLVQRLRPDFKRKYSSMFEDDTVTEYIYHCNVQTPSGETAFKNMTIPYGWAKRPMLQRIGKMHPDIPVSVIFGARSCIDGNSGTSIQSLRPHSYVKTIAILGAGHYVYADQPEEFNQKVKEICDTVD
MITF TRPM1 inh: inhibitors of MITF-driven TRPM1 promoter in melanoma cells; SK-MEL-5 TRPM1 promoter luciferase, 24 h; inhibition, % at 12.5 µM; hit rate 0.83% among 330,000; AID 488899;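 active = mean inhibition across replicates of 60% or more, whatever share of single replicates reaches that level; inconclusive = some that reach 60%, reason not given; inactive = mean inhibition across replicates below 60%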
Of the large screens only hits and unclear results are named; the others gave an inactive call. The list is not random: actives were taken first. Their share in the collection is about 3%.

O=C(NC1Cc2ccccc2C1)[C@H]1[C@H](CO)[C@H]2Cn3c(cccc3=O)[C@H]2N1C(=O)c1ccccn1	none (no result: Peg3 promoter, Shn3 3UTR inh, ABHD5-PLIN5 inh, MITF TRPM1 inh)
CCOC(=O)C1=C(C)N=c2s/c(=C\c3ccc(O)c([N+](=O)[O-])c3)c(=O)n2C1c1ccccc1OC (stereo not given)	Peg3 promoter 53
Cc1cc(C(=O)Nc2ccc3c(c2)C(=O)N(C)[C@H]2CC[C@@H](CC(=O)O)O[C@H]2CO3)no1	none (no result: Peg3 promoter, Shn3 3UTR inh, ABHD5-PLIN5 inh, MITF TRPM1 inh)
Cc1ccc(-c2nc(NC(=O)c3nn(C)cc3[N+](=O)[O-])sc2C)cc1C	Peg3 promoter 109, Shn3 3UTR inh 93, MITF TRPM1 inh 79 (no result: PAX8 inh HTS)
Cc1ccc(C)c(NC(=S)NC(NC(=O)Cc2ccccc2)C(Cl)(Cl)Cl)c1 (stereo not given)	Peg3 promoter 84 (no result: PAX8 inh HTS, EWS-Fli block)
CN(C)CCCN(C(=O)c1ccc2c(c1)CCCC2)c1nc2cc3c(cc2s1)OCO3	Peg3 promoter 57
CC1Cc2ccccc2N1C(=O)COC(=O)c1c2c(nc3ccccc13)CCCCC2 (stereo not given)	Peg3 promoter 51
CO[C@@H]1CN(C)C(=O)c2ccc(NC(=O)NC(C)C)cc2OC[C@@H](C)N(CC2CC2)C[C@H]1C	none (no result: Peg3 promoter, Shn3 3UTR inh, ABHD5-PLIN5 inh, MITF TRPM1 inh)
NC(=O)CSc1nc(-c2ccccc2)nc2ccccc12	none
Cn1nnnc1Sc1ncnc2scc(-c3cccc(S(C)(=O)=O)c3)c12	Peg3 promoter 100, PAX8 inh HTS 106, MITF TRPM1 inh 78
COc1cccc(N(C(=O)CCl)C(C(=O)NCCc2ccccc2)c2cccs2)c1 (stereo not given)	Peg3 promoter 109.3, MITF TRPM1 inh 88.5 (no result: PAX8 inh HTS, EWS-Fli block)
COc1ccc(NC(=O)C(=O)NCCC2CCCCN2S(=O)(=O)c2ccccc2)cc1 (stereo not given)	EWS-Fli block 52
CN(C)CCNc1ccc(CO)c2sc3ccc(O)cc3c(=O)c12	Peg3 promoter 100, PAX8 inh HTS 96, MITF TRPM1 inh 85
Cc1ccc(C(=O)NC(NCC2CCCO2)C(Cl)(Cl)Cl)cc1 (stereo not given)	none
CC(C)CC#Cc1ccc([C@@H]2[C@@H](CO)N3C(=O)CN(C(=O)Nc4ccc(F)cc4)C[C@@H]23)cc1	none (no result: Peg3 promoter, PAX8 inh HTS, Shn3 3UTR inh, ABHD5-PLIN5 inh, MITF TRPM1 inh)
COc1ccc(-c2ccc3c(c2)[C@@H]2[C@@H](CCN2C(=O)NC2CCCCC2)[C@@H](CO)N3C)cc1	PAX8 inh HTS 84.8 (no result: Peg3 promoter, Shn3 3UTR inh, ABHD5-PLIN5 inh, MITF TRPM1 inh)
Cc1cccc2sc(NNC(=O)c3cc(-c4cccs4)nc4ccccc34)nc12	Peg3 promoter 56
C/C(=N\NC(=O)c1cc(-c2cccs2)nc2ccccc12)c1ccccn1	PAX8 inh HTS 79, Shn3 3UTR inh 94, MITF TRPM1 inh 88
O=c1[nH]c(C2CCN(S(=O)(=O)c3ccc4c(c3)OCCO4)CC2)nc2c1nnn2Cc1ccccc1F	none
CCNC(=O)Nc1ccc2c(c1)C(=O)N(C)[C@@H]1CC[C@@H](CC(=O)NCC3CCCCC3)O[C@@H]1CO2	none (no result: Peg3 promoter, Shn3 3UTR inh, ABHD5-PLIN5 inh, MITF TRPM1 inh)
COc1ccc(NC(=O)C(=O)NCCC2CCCCN2S(=O)(=O)c2cccs2)cc1 (stereo not given)	EWS-Fli block 58
S=C(Nc1ccc(Cl)c(Cl)c1)N1CCCC1	none
C[C@@H]1CCCCO[C@@H](CN(C)Cc2ccc3c(c2)OCO3)[C@H](C)CN([C@@H](C)CO)C(=O)c2cc(N(C)C)ccc2O1	none (no result: Peg3 promoter, Shn3 3UTR inh, ABHD5-PLIN5 inh, MITF TRPM1 inh)
COc1ccccc1C(NC(C)=O)c1cc(Cl)c2cccnc2c1O (stereo not given)	Shn3 3UTR inh inconclusive
CN(C)c1ccc(/C=C/c2nc3ccccc3c(=O)n2CCO)cc1	none
O=C(/C=C/c1ccc2ccccc2c1)c1ccoc1	ABHD5-PLIN5 inh 24.5 (no result: PAX8 inh HTS, EWS-Fli block)
C[C@@H]1CCCCO[C@@H](CN(C)Cc2ccc(Cl)c(Cl)c2)[C@H](C)CN([C@H](C)CO)C(=O)c2cc(NC(=O)NC3CCCCC3)ccc2O1	PAX8 inh HTS 65 (no result: Peg3 promoter, Shn3 3UTR inh, ABHD5-PLIN5 inh, MITF TRPM1 inh)
COc1cc2ccccc2cc1C(=O)N/N=C/c1cccs1	EWS-Fli block 58 (no result: MITF TRPM1 inh)
COc1ccc(NC(=O)N(C)C[C@@H]2OCCCC[C@H](C)Oc3ccc(NC(=O)c4ccccc4)cc3C(=O)N([C@@H](C)CO)C[C@@H]2C)cc1	none (no result: Peg3 promoter, Shn3 3UTR inh, ABHD5-PLIN5 inh, MITF TRPM1 inh)
COc1ccc(C(=O)Oc2c(CN3CCOCC3)cc(Cl)c3cccnc23)cc1	none (no result: PAX8 inh HTS, EWS-Fli block)
O=c1[nH]nnc2c1ncn2C1OC(CO)C(O)C1O (stereo not given)	PAX8 inh HTS 96.7 (no result: MITF TRPM1 inh)
CN(C)CC#Cc1ccc([C@H]2[C@@H](CO)N3CCCCN(C(=O)C4CCCC4)C[C@H]23)cc1	none (no result: Peg3 promoter, Shn3 3UTR inh, ABHD5-PLIN5 inh, MITF TRPM1 inh)
COc1cccc(-n2c(SCC(=O)N3CCc4ccccc43)nnc2-c2c[nH]c3ccccc23)c1	Peg3 promoter 100.8
CCC(C)NC(=O)Nc1ccc(Br)cc1 (stereo not given)	none
CN=CC1=C(O)c2ccccc2C1=O	none (no result: PAX8 inh HTS, EWS-Fli block)
C[C@H]1CCCCO[C@H](CN(C)CC2CCCCC2)[C@@H](C)CN([C@@H](C)CO)C(=O)c2cc(NC(=O)Nc3ccc(F)cc3)ccc2O1	PAX8 inh HTS 68 (no result: Peg3 promoter, Shn3 3UTR inh, ABHD5-PLIN5 inh, MITF TRPM1 inh)
COc1ccc(NS(=O)(=O)c2ccc(C(=O)N3CCCCCC3)cc2)cc1	Shn3 3UTR inh 82
O=C([O-])c1ccccc1-[n+]1c(-c2ccccc2)cc(-c2ccccc2)cc1-c1ccccc1	PAX8 inh HTS 85.2
O=C(NNc1nc2ccccc2s1)Nc1ccc(F)cc1	none
CCCCCC1CC1C(=O)N/N=C/c1ccc(N(C)C)cc1 (stereo not given)	Shn3 3UTR inh 89 (no result: EWS-Fli block)
CC(=O)NS(=O)(=O)c1ccc(NC(=O)COc2ccc(C(=O)c3ccccc3)cc2)cc1	PAX8 inh HTS 75
O=C(Nc1ccc(N2CCN(C(=O)c3ccc(Cl)cc3)CC2)cc1)c1ccc([N+](=O)[O-])o1	Peg3 promoter 104, Shn3 3UTR inh 98, EWS-Fli block 67, MITF TRPM1 inh 90
Cc1noc(C)c1S(=O)(=O)Nc1ccc2c(c1)C(=O)N([C@@H](C)CO)C[C@H](C)[C@H](CN(C)C(=O)c1ccccc1)OCCCC[C@H](C)O2	none (no result: Peg3 promoter, Shn3 3UTR inh, ABHD5-PLIN5 inh, MITF TRPM1 inh)
C[C@H]1CCCCO[C@H](CN(C)C(=O)Cc2ccccc2)[C@@H](C)CN([C@@H](C)CO)C(=O)c2cc(NC(=O)CCCN(C)C)ccc2O1	none (no result: Peg3 promoter, Shn3 3UTR inh, ABHD5-PLIN5 inh, MITF TRPM1 inh)
Cc1cc[n+](C(C)C(=O)c2ccc(-c3ccccc3)cc2)cc1 (stereo not given)	PAX8 inh HTS 68.5, MITF TRPM1 inh inconclusive
COc1ccc(S(=O)(=O)Nc2ccc3c(c2)C(=O)N([C@H](C)CO)C[C@H](C)[C@H](CN(C)C)OCCCC[C@H](C)O3)cc1	none (no result: Peg3 promoter, Shn3 3UTR inh, EWS-Fli block, ABHD5-PLIN5 inh, MITF TRPM1 inh)
Oc1cc(NCc2ccc(Cl)cc2)cc2cccnc12	none
